This experiment can be described thus: NCI Yeast Anticancer Drug Screen. Data for the sgs1 strain (AID 173).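 Note: 0% = growth of vehicle-only control cultures.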 To be noted: S. cerevisiae sgs1 mutant, hits give high values. The procedure:
Growth inhibition of yeast strains with defined genetic alterations is measured as a screen for potential anti-cancer activity. Selected strains with alterations in DNA damage repair or cell cycle control were exposed to compounds and growth inhibition was measured relative to vehicle treated controls. The strain used in this assay is sgs1

About 79,000 compounds went through this panel and 15% of them were active in at least one assay; those are over-represented in the sample as a whole. Values without a mark were called inactive. Calls of active or inactive are those of the source. Cut-off read from the data, not from the text of the source: active = growth inhibition above about 70%; inactive = the rest.

As to `CCOC(=O)COc1c(OC)cc(C2C3=C(COC3=O)Oc3cc4c(cc32)OCO4)cc1OC` (stereo not given), the growth inhibition is 0% (at 1.2 µM); 2% (at 3.7 µM); 1% (at 11.0 µM); 9% (at 33.0 µM); 28% (at 100.0 µM).

In the case of `COC(=O)C1(C)CCc2c(ccc3ccccc23)C1=O` (stereo not given), the growth inhibition runs as follows: (at 1.2 µM) -14%; (at 3.7 µM) 3%; (at 11.0 µM) 16%; (at 33.0 µM) 34%; (at 100.0 µM) 67%.

Take `Oc1ccc2ccccc2c1CCc1c(O)ccc2ccccc12`: the growth inhibition (at 1.2 µM) was 7%; the growth inhibition (at 3.7 µM) is 19%; the growth inhibition (at 11.0 µM) is 51%; the growth inhibition (at 33.0 µM) was 92% (active); the growth inhibition (at 100.0 µM) is 88% (active).

For the molecule `CC1CC(C)(C)CC(OCCN2CCCCC2)(c2ccccc2)C1` (stereo not given), the growth inhibition reads like this: (at 1.2 µM) 3%; (at 3.7 µM) 12%; (at 11.0 µM) 40%; (at 33.0 µM) 63%; (at 100.0 µM) 95% (active).

As to `O=C1C(Br)=C(c2ccccc2)O/C1=C/C(=O)c1ccc(Br)cc1`, the growth inhibition reads like this: (at 1.2 µM) 1%; (at 3.7 µM) 5%; (at 11.0 µM) 15%; (at 33.0 µM) 37%; (at 100.0 µM) 94% (active).

For `CC[N+]1(C)CCC(O)(c2ccc(OC)cc2)C(C(=O)c2ccc(OC)cc2)C1` (stereo not given), the growth inhibition is -10% (at 1.2 µM); -37% (at 3.7 µM); -49% (at 11.0 µM); -44% (at 33.0 µM); -50% (at 100.0 µM).

With `CCc1cc(O)c(Cl)c(C)c1Cl`, the growth inhibition reads like this: (at 1.2 µM) -4%; (at 3.7 µM) 6%; (at 11.0 µM) 1%; (at 33.0 µM) 44%; (at 100.0 µM) 92% (active).

On to `CCC(=O)c1cc(C(=O)C(=S)SC)cc(C(=O)C(=S)SC)c1`, for which the growth inhibition runs as follows: (at 1.2 µM) 27%; (at 3.7 µM) 62%; (at 11.0 µM) 98% (active); (at 33.0 µM) 98% (active); (at 100.0 µM) 95% (active).

The record behind these values is PubChem BioAssay (NCI).
